The results in this text go back to PubChem BioAssay (NCATS).

Several values for one entry are separate records, joined by “and”; a condition that tells them apart may be missing. Identical values can stand only once. Records with an inconclusive call do not appear. Some structures have more than one record in an assay (separate samples or runs), and their calls can disagree. Activity calls are given as the source filed them. Unless noted, the call rests on the fitted dose curve; in most records, active means well fitted curve in the direction sought with a large enough effect; inconclusive means small, poorly fitted or top-dose-only effect, or another doubt; inactive means no such curve, though single readings can be large; an effect the other way counts as inactive or inconclusive.

Test [1] can be described thus: Primary qHTS for small molecule stabilizers of the endoplasmic reticulum resident proteome: Secreted ER Calcium Modulated Protein (SERCaMP) assay (AID 1508630). Further: on the % scale 0 is the no-effect control and ±100 the full control effect. The procedure, abridged:
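GLuc-SERCaMP-expressing SH-SY5Y cells, pretreated 16 h with compound, are challenged with thapsigargin to empty ER calcium stores; after 4 h, coelenterazine is added directly to the medium and luminescence is imaged.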

The nature of test [2]: A High-Content qHTS Against Drug Library for the Identification of Small Molecules that Inhibit DYT1 Early Onset Primary Dystonia-Associated Cell Pathology (AID 1645839; calls by dose curve; further: series mostly up to about 46 µM). In short, it runs like this: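 Flp-In T-REx 293 cells with tetracycline-inducible EGFP-delE hTOR1A (WT EGFP-hTOR1A as reference), 800 cells/well; compound added with tetracycline, 48 h at 37 C. Fixed, permeabilized cells imaged; %pathology (punctate TorsinA) primary, cell count counterscreen.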
(qHTS replaces the single test concentration by a dilution series.)

Test [3] deals with Cytochrome P450 2C9 (Homo sapiens) (UniProt P11712). The test is described as follows: Cytochrome P450 family 2 subfamily C member 9 (CYP2C9) small molecule antagonists: luciferase biochemical (cell-free) qHTS assay (AID 1645842; active means well fitted curve in the direction sought with a large enough effect in the repeat runs; an effect the other way counts as inactive or inconclusive; further: nearly all actives have a fitted effect of over 55% in size; further: potency means the concentration at half of the fitted maximal effect). The procedure, abridged: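 Luminescence, after 20 min with luciferin detection reagent, reflected CYP2C9 turnover during a 1 h NADPH-driven reaction at 37C. Enzyme-substrate mix contained 0.4% bovine serum albumin and was preincubated with compound 10 min at room temperature.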
Cytochrome P450 2C9 (Homo sapiens), sequence (P11712 whole entry, looked up): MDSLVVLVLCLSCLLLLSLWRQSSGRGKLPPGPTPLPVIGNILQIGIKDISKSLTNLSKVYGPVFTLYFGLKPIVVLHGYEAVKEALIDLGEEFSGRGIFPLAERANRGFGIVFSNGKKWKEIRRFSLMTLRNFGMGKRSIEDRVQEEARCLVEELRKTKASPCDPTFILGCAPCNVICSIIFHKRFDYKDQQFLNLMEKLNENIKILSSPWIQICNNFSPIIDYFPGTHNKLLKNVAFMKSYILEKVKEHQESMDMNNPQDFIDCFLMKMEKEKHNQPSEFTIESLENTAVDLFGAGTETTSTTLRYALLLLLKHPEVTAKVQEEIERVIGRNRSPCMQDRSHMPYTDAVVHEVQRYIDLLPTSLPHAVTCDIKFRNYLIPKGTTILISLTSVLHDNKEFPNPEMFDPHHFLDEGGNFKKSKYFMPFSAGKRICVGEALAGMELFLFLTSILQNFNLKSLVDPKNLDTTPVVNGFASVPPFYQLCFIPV

For another test, the target named is Papain (Carica papaya) (UniProt P00784). The test is described as follows: Primary qHTS assay for inhibitors of the protease papain (AID 1645873).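 Further: papain turnover of Z-FR-AMC read as the AMC fluorescence gain over 10 min; series mostly up to about 50 µM; on the % scale 0 is the no-effect control and ±100 the full control effect.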
Papain (Carica papaya), sequence (P00784 whole entry, looked up): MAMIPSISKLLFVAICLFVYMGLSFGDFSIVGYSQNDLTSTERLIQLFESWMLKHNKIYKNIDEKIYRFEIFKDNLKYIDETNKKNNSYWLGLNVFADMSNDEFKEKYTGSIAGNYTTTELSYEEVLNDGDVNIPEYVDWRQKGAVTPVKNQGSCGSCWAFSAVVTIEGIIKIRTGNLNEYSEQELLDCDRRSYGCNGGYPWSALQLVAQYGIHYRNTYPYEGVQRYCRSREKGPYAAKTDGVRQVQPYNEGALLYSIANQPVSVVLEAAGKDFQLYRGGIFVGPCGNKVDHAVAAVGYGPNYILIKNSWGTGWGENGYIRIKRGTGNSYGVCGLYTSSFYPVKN
The target of test [4] is Cytochrome P450 2D6 (Homo sapiens) (UniProt P10635). The test is described as follows: Cytochrome P450 family 2 subfamily D member 6 (CYP2D6) small molecule antagonists: luciferase biochemical (cell-free) qHTS assay (AID 1645840; active means well fitted curve in the direction sought with a large enough effect in the repeat runs; an effect the other way counts as inactive or inconclusive; further: nearly all actives have a fitted effect of over 55% in size; further: potency means the concentration at half of the fitted maximal effect). In short, it runs like this: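 P450-Glo luminescent screen: recombinant CYP2D6 enzyme–proluciferin substrate mix preincubated with compound 10 min at room temperature, then NADPH regeneration added for 1 h at room temperature. Detection reagent added for 20 min; luciferin light read as relative luminescence units.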
Cytochrome P450 2D6 (Homo sapiens), sequence (P10635 whole entry, looked up): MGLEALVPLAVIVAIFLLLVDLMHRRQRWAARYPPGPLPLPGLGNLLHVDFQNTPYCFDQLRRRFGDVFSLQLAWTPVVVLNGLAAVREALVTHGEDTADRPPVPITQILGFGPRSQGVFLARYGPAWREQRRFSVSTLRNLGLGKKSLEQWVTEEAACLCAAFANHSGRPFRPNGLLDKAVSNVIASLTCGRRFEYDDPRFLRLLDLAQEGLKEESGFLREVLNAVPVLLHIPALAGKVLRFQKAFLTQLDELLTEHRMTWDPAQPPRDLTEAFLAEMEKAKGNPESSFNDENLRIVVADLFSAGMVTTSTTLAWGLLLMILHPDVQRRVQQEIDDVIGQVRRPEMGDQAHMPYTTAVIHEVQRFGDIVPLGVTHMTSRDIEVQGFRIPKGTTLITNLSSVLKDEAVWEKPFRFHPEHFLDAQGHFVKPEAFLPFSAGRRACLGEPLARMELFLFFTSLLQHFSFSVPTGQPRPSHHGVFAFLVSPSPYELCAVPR

Test [5] in a line: Primary qHTS for inhibitors of nuclear receptor binding SET domain protein 2 (NSD2) in an isogenic RCH-ACV NSD2 p.E1099K mutant (9B) (AID 1645876). Further: nearly all actives have a fitted effect of over 70% in size. Further: potency means the concentration at half of the fitted maximal effect.
Test [6] in a line: Primary qHTS for inhibitors of nuclear receptor binding SET domain protein 2 (NSD2) in an RCH-ACV wild type WT cells (2C) (AID 1645877). Further: nearly all actives have a fitted effect of over 70% in size. Further: potency means the concentration at half of the fitted maximal effect.
A short description of test [7]: Cell Viability qHTS for small molecule stabilizers of the endoplasmic reticulum resident proteome (AID 1508629).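 Further: human SH-SY5Y neuroblastoma cells carrying the GLuc-SERCaMP reporter; compound exposure about 46 h in total before the viability read; on the % scale 0 is the no-effect control and ±100 the full control effect.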 To be noted: cell viability counter-screen, 100 nM thapsigargin for final 4 h.
Test [8] addresses Cytochrome P450 3A4 (Homo sapiens) (UniProt P08684). Briefly: Cytochrome P450 family 3 subfamily A member 4 (CYP3A4) small molecule antagonists: luciferase qHTS assay (AID 1645841; active means well fitted curve in the direction sought with a large enough effect in the repeat runs; an effect the other way counts as inactive or inconclusive; further: nearly all actives have a fitted effect of over 45% in size). The procedure, abridged: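 P450-Glo CYP3A4 enzyme with proluciferin substrate preincubated 10 min with compound at room temperature, then NADPH regeneration 1 h. Luciferin detection reagent added for 20 min; luminescence recorded. Ketoconazole positive control.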

The target in test [9] is N-terminal Xaa-Pro-Lys N-methyltransferase 1 (Homo sapiens) (UniProt Q9BV86). The test is described as follows: Confirmatory qHTS for Inhibitors of N-terminal methyltransferase 1 (NTMT1): MTaseGlo Assay (AID 1645874).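 Further: luminescence from SAH made as NTMT1 methylates SPKRIA peptide using SAM; series mostly up to about 100 µM; 0% = DMSO control and -100% = no-enzyme control; nearly all actives have a fitted effect of over 65% in size.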 The procedure, abridged:
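qHTS format: NTMT1 125 nM, SAM 100 uM, peptide SPKRIA 1 uM final; 15 min compound preincubation, 30 min reaction at room temperature. MTase-Glo luminescence.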

Cytochrome P450 3A4 (Homo sapiens), sequence (P08684 whole entry, looked up): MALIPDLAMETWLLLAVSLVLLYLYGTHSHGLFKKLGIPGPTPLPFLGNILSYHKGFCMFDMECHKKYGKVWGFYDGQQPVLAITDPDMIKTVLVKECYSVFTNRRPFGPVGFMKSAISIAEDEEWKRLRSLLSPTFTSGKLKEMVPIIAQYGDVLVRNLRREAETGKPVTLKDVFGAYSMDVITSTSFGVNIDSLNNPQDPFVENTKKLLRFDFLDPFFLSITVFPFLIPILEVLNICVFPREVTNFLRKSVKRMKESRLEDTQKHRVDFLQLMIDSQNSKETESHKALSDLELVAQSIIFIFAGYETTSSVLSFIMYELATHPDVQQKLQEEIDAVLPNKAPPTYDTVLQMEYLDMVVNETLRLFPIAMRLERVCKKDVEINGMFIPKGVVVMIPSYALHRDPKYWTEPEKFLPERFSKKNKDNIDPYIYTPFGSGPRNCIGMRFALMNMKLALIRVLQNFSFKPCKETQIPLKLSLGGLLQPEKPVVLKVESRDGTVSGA
N-terminal Xaa-Pro-Lys N-methyltransferase 1 (Homo sapiens), sequence (Q9BV86 whole entry, looked up): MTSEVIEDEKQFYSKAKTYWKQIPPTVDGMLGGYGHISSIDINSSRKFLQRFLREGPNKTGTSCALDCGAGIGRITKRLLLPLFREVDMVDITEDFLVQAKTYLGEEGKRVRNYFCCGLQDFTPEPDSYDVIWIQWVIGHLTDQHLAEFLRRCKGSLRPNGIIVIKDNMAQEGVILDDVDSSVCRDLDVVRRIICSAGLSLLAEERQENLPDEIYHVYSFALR

Take `Nc1ccn([C@H]2CC[C@@H](CO)O2)c(=O)n1`: the Potency entry (in test [1]; in [2]; in test [3]; with Papain (Carica papaya)) was “inactive” each time.

Turning to `Cc1cc(C(C)(C)C)c(O)c(C)c1CC1=NCCN1`, the Potency result (in [1]; in test [2]; in test [3]; in the test with Papain (Carica papaya); in test [5]; in test [6]) was “inactive” each time. In addition, the Potency in test [4] was 1.95 µM (active).

In the case of `Clc1ccc2c(c1)C(N1CCNCC1)=Nc1ccccc1O2`, in test [7], the max response is -4.18% (inactive). In addition, the Potency result (in test [1]; in test [2]; in test [3]; in the test with Papain (Carica papaya); in [5]; in test [6]) was “inactive” in each case.

For `CCN1CCCC1CNC(=O)c1cc(S(=O)(=O)CC)c(N)cc1OC` (stereo not drawn), the Potency entry (in test [1]; in test [2]; in [3]; in the test with Papain (Carica papaya); in [5]; in [6]) was “inactive” each time. The result in test [8] was inactive.

Consider `CC12CC3CC(C)(C1)CC(N)(C3)C2`, for which the max response in [7] is 23.1% (inactive). Further, the Potency entry (in test [1]; with Papain (Carica papaya); in test [5]) was “inactive” throughout.

Regarding `CCC1(C)CC(=O)NC1=O` (stereo not drawn), the Potency result (in test [1]; in [2]; in test [3]; in the test with Papain (Carica papaya); in test [5]; in test [6]) was “inactive” throughout. Moreover, the compound was classed as inactive in test [9].

In the case of `C[C@@H]1CC(=O)NN=C1c1ccc(NN=C(C#N)C#N)cc1`, in [7], the max response was -18.7% (inactive). Moreover, the Potency result in test [1], in [2] and in [4] was “inactive” in each case. Moreover, the Potency in test [3] was 977 nM (active) and 692 nM (active); in test [5] it was 9.44 µM (active) and 18.6 µM (active); in test [6], 11.9 µM (active) and 23.7 µM (active).

For the compound `NC12CC3CC(CC(C3)C1)C2`, the max response in test [7] is 12.2% (inactive) and 7.67% (inactive). Besides, the Potency result (in test [1]; in [2]; with Papain (Carica papaya); in [5]; in test [6]) was “inactive” in each case.

For `CC(C)(C)C(=O)Oc1ccc(S(=O)(=O)Nc2ccccc2C(=O)NCC(=O)O)cc1`, the Potency result (in [1]; in test [2]; in [4]; in the test with Papain (Carica papaya); in test [5]; in test [6]) was “inactive” each time.

On to `Clc1ccc(C(c2ccccc2Cl)C(Cl)Cl)cc1` (stereo not drawn), for which the Potency entry (in test [1]; in test [2]; in [4]; with Papain (Carica papaya); in test [5]; in test [6]) was “inactive” each time. In addition, the Potency in [3] is 12.3 µM (active).

As to `CN1C2CCC1CC(OC(=O)C(CO)c1ccccc1)C2` (stereo not drawn), the max response in test [7] is -15.7% (inactive) and 13.4% (inactive). Besides, the Potency entry in [1] was “inactive”.

As to `O=c1[nH]cc(F)c(=O)[nH]1`, the Potency result (in test [1]; in test [2]; in test [3]; in the test with Papain (Carica papaya)) was “inactive” each time. The Potency in test [5] is 13.2 µM (active); in test [6] it was 23.7 µM (active) and 14.8 µM (active).

Take `CN1C(C(=O)Nc2ccccn2)=C(O)c2ccccc2S1(=O)=O`: the Potency entry (in test [1]; in test [2]; with Papain (Carica papaya); in [5]; in [6]) was “inactive” throughout. For the same compound, the Potency in [3] is 15.5 µM (active) and 10.7 µM (active).

As to `CN(CCOc1ccc(NS(C)(=O)=O)cc1)CCc1ccc(NS(C)(=O)=O)cc1`, the Potency entry (in [1]; in test [2]; in [3]; with Papain (Carica papaya); in [5]; in [6]) was “inactive” in each case.

In the case of `CC(C)(Oc1ccc(C2CC2(Cl)Cl)cc1)C(=O)O` (stereo not drawn), the Potency entry (in test [1]; in test [2]; with Papain (Carica papaya); in test [5]; in test [6]) was “inactive” each time.

For the compound `Cc1cn([C@H]2C[C@H](N=[N+]=[N-])[C@@H](CO)O2)c(=O)[nH]c1=O`, the Potency result in [1], in test [2], in test [3] and in test [5] was “inactive” throughout.

On to `CS(=O)(=O)Nc1ccc([N+](=O)[O-])cc1Oc1ccccc1`, for which the Potency result (in test [1]; in test [2]; with Papain (Carica papaya); in test [5]; in test [6]) was “inactive” each time. Also, the Potency in test [3] is 13.8 µM (active).

With `CC[N+](CC)(CC)CCOc1cccc(OCC[N+](CC)(CC)CC)c1OCC[N+](CC)(CC)CC`, the Potency entry (in test [1]; in test [2]; in test [3]; with Papain (Carica papaya); in test [5]; in [6]) was “inactive” in each case.

`Cc1cc(C(C)(C)C)cc(C)c1CC1=NCCN1`: the Potency result (in [1]; in [2]; in test [3]; with Papain (Carica papaya)) was “inactive” throughout. The Potency result was “inactive and 20.9 µM (active)” in test [5]; “inactive and 18.6 µM (active)” in [6].

Consider `NCCc1cnc[nH]1`, for which the Potency result (in test [1]; in [2]; with Papain (Carica papaya); in test [5]; in test [6]) was “inactive” in each case.

For the compound `CC(C)Cc1ccc(C(C)C(=O)O)cc1` (stereo not drawn), the Potency entry (in test [1]; in [2]; in test [3]; with Papain (Carica papaya); in test [5]; in test [6]) was “inactive” each time.

Regarding `CC1COc2c(N3CCN(C)CC3)c(F)cc3c(=O)c(C(=O)O)cn1c23` (stereo not drawn), the Potency result in test [1], in test [2], in test [3], in test [5] and in test [6] was “inactive” throughout.

With `CC(C)C(=O)Nc1ccc([N+](=O)[O-])c(C(F)(F)F)c1`, the Potency result (in [1]; in test [2]; in the test with Papain (Carica papaya)) was “inactive” each time.
